Results from PubChem BioAssay (EPA / NIEHS).
Activity calls are given as the source filed them. How the source made its calls: active means hit-call score of the fitted dose curve at least 0.9, where 1 is the maximum; inactive means score below 0.9.

Key:
Conditions in all cases: mRNA level, 48 h; actives raise or lower the signal
[1] = read-out: Lipase C (LIPC), LIPC (gene 3990); test: LTEA_HepaRG_LIPC: Life Technologies and Expression Analysis (LTEA) Assay for Lipase C (LIPC) using HepaRG (AID 2283514)
Outline: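 HepaRG cells, 48 h after plating, treated in duplicate for 48 h in serum-free induction medium over 8 half-log concentrations from 100 uM, 0.5% DMSO. LIPC mRNA by TaqMan qRT-PCR normalized to ACTB/GAPDH/POLR2A; bidirectional fit versus DMSO.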

[2] = read-out: Lipoprotein lipase (LPL), LPL (gene 4023); test: LTEA_HepaRG_LPL: Life Technologies and Expression Analysis (LTEA) Assay for Lipoprotein lipase (LPL) using HepaRG (AID 2283515)
Outline: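 Differentiated HepaRG cells, plated 48 h, then exposed 48 h in serum-free induction medium to 8 concentrations (top 100 uM, half-log steps) in 0.5% DMSO, duplicate. LPL mRNA measured by qRT-PCR, normalized to ACTB, GAPDH and POLR2A.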

[3] = read-out: MicroRNA 122 (MIR122), gene 406906; test: LTEA_HepaRG_MIR122: Life Technologies and Expression Analysis (LTEA) Assay for MicroRNA 122 (MIR122) using HepaRG (AID 2283516); further: the transcript read is the microRNA miR-122
Outline: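 HepaRG plated 48 h, switched to serum-free induction medium, then treated in duplicate for 48 h (100 uM top, half-log steps, 0.5% DMSO vehicle). RNA isolated, qRT-PCR performed, concentration-response fitted both directions relative to DMSO.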

[4] = read-out: matrix metalloproteinase-10 (MMP10), MMP10 (gene 4319); test: LTEA_HepaRG_MMP10: Life Technologies and Expression Analysis (LTEA) Assay for matrix metalloproteinase-10 (MMP10) using HepaRG (AID 2283517)
Outline: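 Differentiated HepaRG cells in serum-free induction medium exposed 48 h in duplicate to 8-point half-log series up to 100 uM in 0.5% DMSO. mRNA quantified by qRT-PCR, normalised to ACTB, GAPDH, POLR2A; bidirectional fit versus DMSO.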

MYC, MYC (gene 4609) = test: LTEA_HepaRG_MYC: Life Technologies and Expression Analysis (LTEA) Assay for MYC using HepaRG (AID 2283518)
Outline: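 Differentiated HepaRG cells exposed 48 h in serum-free induction medium to 8 concentrations (top 100 uM, half-log steps; 0.5% DMSO), duplicate. MYC mRNA measured by Fluidigm qRT-PCR, normalized to ACTB, GAPDH, POLR2A; bidirectional fit versus DMSO.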

[5] = read-out: matrix metalloproteinase-3 (MMP3), MMP3 (gene 4314); test: LTEA_HepaRG_MMP3: Life Technologies and Expression Analysis (LTEA) Assay for matrix metalloproteinase-3 (MMP3) using HepaRG (AID 2283519)
Outline: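 HepaRG cells (~100,000/well) in serum-free induction medium were dosed in duplicate for 48 h with an 8-point half-log series from 100 uM, 0.5% DMSO. MMP3 mRNA was quantified by Fluidigm TaqMan qRT-PCR, normalized to three housekeeping genes.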

[6] = read-out: Paternally Expressed 10 (PEG10), PEG10 (gene 23089); test: LTEA_HepaRG_PEG10: Life Technologies and Expression Analysis (LTEA) Assay for Paternally Expressed 10 (PEG10) using HepaRG (AID 2283520)
Outline: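 HepaRG, 48 h post-plating → serum-free induction medium → 48 h chemical exposure (duplicate, 8-pt, max 100 uM, half-log, 0.5% DMSO) → lysis in RLT → TaqMan qRT-PCR for PEG10, ACTB/GAPDH/POLR2A normalisation.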

[7] = read-out: Phosphatase and tensin (PTEN), PTEN (gene 5728); test: LTEA_HepaRG_PTEN: Life Technologies and Expression Analysis (LTEA) Assay for Phosphatase and tensin (PTEN) using HepaRG (AID 2283523)
Outline: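 HepaRG cells, 48 h after plating, exposed in duplicate for 48 h in serum-free induction medium to 8 half-log concentrations up to 100 uM (0.5% DMSO). PTEN mRNA by qRT-PCR, normalized to ACTB, GAPDH, POLR2A; bidirectional fit versus DMSO.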

[8] = read-out: solute carrier (SLC22A1), SLC22A1 (gene 6580); test: LTEA_HepaRG_SLC22A1: Life Technologies and Expression Analysis (LTEA) Assay for solute carrier (SLC22A1) using HepaRG (AID 2283524)
Outline: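 Differentiated human HepaRG cells in serum-free induction medium, exposed 48 h in duplicate to 8-point half-log series from 100 µM top in 0.5% DMSO. SLC22A1 mRNA by TaqMan qRT-PCR normalized to ACTB, GAPDH, POLR2A; bidirectional fit versus DMSO.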

[9] = read-out: Pyruvate Dehydrogenase Kinase 4 (PDK4), PDK4 (gene 5166); test: LTEA_HepaRG_PDK4: Life Technologies and Expression Analysis (LTEA) Assay for Pyruvate Dehydrogenase Kinase 4 (PDK4) using HepaRG (AID 2283525)
Outline: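 HepaRG cells plated 48 h, then switched to serum-free induction medium and exposed in duplicate for 48 h to 8 half-log concentrations from 100 uM in 0.5% DMSO. PDK4 mRNA measured by qRT-PCR, normalized to ACTB, GAPDH and POLR2A; bidirectional fit versus DMSO.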

[10] = read-out: NAD(P)H dehydrogenase [quinone] 1 (NQO1), NQO1 (gene 1728); test: LTEA_HepaRG_NQO1: Life Technologies and Expression Analysis (LTEA) Assay for NAD(P)H dehydrogenase [quinone] 1 (NQO1) using HepaRG (AID 2283526)
Outline: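 HepaRG, 48 h post-plating → serum-free induction medium → test chemical 48 h (duplicate, 100 uM top, half-log x8, 0.5% DMSO) → RNA isolation → qRT-PCR, ACTB/GAPDH/POLR2A normalization; bidirectional curve fit vs DMSO baseline.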

[11] = read-out: Nuclear factor erythroid 2-related factor 2 (Homo sapiens) (UniProt Q16236); test: LTEA_HepaRG_NFE2L2: Life Technologies and Expression Analysis (LTEA) Assay for Nuclear factor erythroid 2-related factor 2 (NFE2L2) Transcription Factor using HepaRG (AID 2283527)
Outline: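 Differentiated human HepaRG cells, serum-free induction medium, exposed 48 h in duplicate to eight half-log concentrations up to 100 uM in 0.5% DMSO. NFE2L2 mRNA by Fluidigm TaqMan qRT-PCR, normalised to ACTB, GAPDH, POLR2A; bidirectional change versus DMSO.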

[12] = read-out: succinate dehydrogenase complex iron sulfur subunit B (SDHB), SDHB (gene 6390); test: LTEA_HepaRG_SDHB: Life Technologies and Expression Analysis (LTEA) Assay for succinate dehydrogenase complex iron sulfur subunit B (SDHB) using HepaRG (AID 2283528)
Outline: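 SDHB transcript level read by TaqMan qRT-PCR, housekeeping-normalised (ACTB, GAPDH, POLR2A), after 48 h chemical treatment of plated HepaRG cells; eight concentrations top 100 uM, half-log steps, 0.5% DMSO, duplicates; fitted both directions against DMSO.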

[13] = read-out: Signal transducer and activator of transcription 3 (Homo sapiens) (UniProt P40763); test: LTEA_HepaRG_STAT3: Life Technologies and Expression Analysis (LTEA) Assay for Signal transducer and activator of transcription (STAT3) using HepaRG (AID 2283529)
Outline: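 Differentiated HepaRG cells, serum-free induction medium, dosed 48 h in duplicate, 8 half-log concentrations from 100 uM in 0.5% DMSO. STAT3 mRNA by qRT-PCR, normalised to ACTB, GAPDH, POLR2A; bidirectional fit versus DMSO.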

[14] = read-out: solute carrier (SLCO1B1), SLCO1B1 (gene 10599); test: LTEA_HepaRG_SLCO1B1: Life Technologies and Expression Analysis (LTEA) Assay for solute carrier (SLCO1B1) using HepaRG (AID 2283530)
Outline: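 Differentiated human HepaRG cells were exposed for 48 h in serum-free induction medium to eight half-log concentrations, top 100 uM, in 0.5% DMSO. SLCO1B1 mRNA was measured by qRT-PCR, normalized to ACTB, GAPDH and POLR2A, and fitted bidirectionally against DMSO.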

[15] = read-out: sulfotransferase 2A1 (SULT2A1), SULT2A1 (gene 6822); test: LTEA_HepaRG_SULT2A1: Life Technologies and Expression Analysis (LTEA) Assay for sulfotransferase 2A1 (SULT2A1) using HepaRG (AID 2283531)
Outline: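 HepaRG human liver cells, 48 h exposure in serum-free induction medium to 8 half-log concentrations topping at 100 µM (0.5% DMSO), duplicate wells. SULT2A1 mRNA measured by TaqMan qRT-PCR, normalized to ACTB/GAPDH/POLR2A; bidirectional fit against DMSO.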

[16] = read-out: Transforming Growth Factor (TGFA), TGFA (gene 7039); test: LTEA_HepaRG_TGFA: Life Technologies and Expression Analysis (LTEA) Assay for Transforming Growth Factor (TGFA) using HepaRG (AID 2283532)
Outline: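 Differentiated HepaRG cells exposed 48 hours in serum-free induction medium, 0.5% DMSO vehicle, 8-point half-log series from 100 uM, in duplicate. TGFA mRNA by TaqMan qRT-PCR, normalised to ACTB, GAPDH, POLR2A; bidirectional fit versus DMSO.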

[17] = read-out: Transforming Growth Factor (TGFB1), TGFB1 (gene 7040); test: LTEA_HepaRG_TGFB1: Life Technologies and Expression Analysis (LTEA) Assay for Transforming Growth Factor (TGFB1) Transporter using HepaRG (AID 2283533)
Outline: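 Differentiated HepaRG cells exposed 48 hr in serum-free induction medium to eight half-log concentrations up to 100 uM (0.5% DMSO), duplicate; TGFB1 mRNA by TaqMan qRT-PCR normalised to ACTB, GAPDH, POLR2A; bidirectional fit against DMSO.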

[18] = read-out: Nuclear factor NF-kappa-B p105 subunit (Homo sapiens) (UniProt P19838); test: LTEA_HepaRG_NFKB1: Life Technologies and Expression Analysis (LTEA) Assay for Nuclear Factor Kappa B Subunit 1 (NFKB1) using HepaRG (AID 2283521)
Outline: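 NFKB1 transcript was measured by TaqMan qRT-PCR on Fluidigm arrays, normalised to three housekeeping genes and fitted in both directions against 0.5% DMSO. HepaRG cells were dosed in duplicate for 48 h in serum-free induction medium, eight half-log steps from 100 uM.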

[19] = read-out: Protein phosphatase 2A (PPP2R4), PTPA (gene 5524); test: LTEA_HepaRG_PPP2R4: Life Technologies and Expression Analysis (LTEA) Assay for Protein phosphatase 2A (PPP2R4) using HepaRG (AID 2283522)
Outline: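 Readout is PPP2R4 transcript level by microfluidic qRT-PCR after 48 h chemical treatment of human HepaRG liver cells. Concentrations spanned 100 uM downward in half-log steps; gain or loss of signal was fitted relative to DMSO.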

Measured: AC50

Chain of Nuclear factor NF-kappa-B p105 subunit (Homo sapiens) (P19838 whole entry, looked up): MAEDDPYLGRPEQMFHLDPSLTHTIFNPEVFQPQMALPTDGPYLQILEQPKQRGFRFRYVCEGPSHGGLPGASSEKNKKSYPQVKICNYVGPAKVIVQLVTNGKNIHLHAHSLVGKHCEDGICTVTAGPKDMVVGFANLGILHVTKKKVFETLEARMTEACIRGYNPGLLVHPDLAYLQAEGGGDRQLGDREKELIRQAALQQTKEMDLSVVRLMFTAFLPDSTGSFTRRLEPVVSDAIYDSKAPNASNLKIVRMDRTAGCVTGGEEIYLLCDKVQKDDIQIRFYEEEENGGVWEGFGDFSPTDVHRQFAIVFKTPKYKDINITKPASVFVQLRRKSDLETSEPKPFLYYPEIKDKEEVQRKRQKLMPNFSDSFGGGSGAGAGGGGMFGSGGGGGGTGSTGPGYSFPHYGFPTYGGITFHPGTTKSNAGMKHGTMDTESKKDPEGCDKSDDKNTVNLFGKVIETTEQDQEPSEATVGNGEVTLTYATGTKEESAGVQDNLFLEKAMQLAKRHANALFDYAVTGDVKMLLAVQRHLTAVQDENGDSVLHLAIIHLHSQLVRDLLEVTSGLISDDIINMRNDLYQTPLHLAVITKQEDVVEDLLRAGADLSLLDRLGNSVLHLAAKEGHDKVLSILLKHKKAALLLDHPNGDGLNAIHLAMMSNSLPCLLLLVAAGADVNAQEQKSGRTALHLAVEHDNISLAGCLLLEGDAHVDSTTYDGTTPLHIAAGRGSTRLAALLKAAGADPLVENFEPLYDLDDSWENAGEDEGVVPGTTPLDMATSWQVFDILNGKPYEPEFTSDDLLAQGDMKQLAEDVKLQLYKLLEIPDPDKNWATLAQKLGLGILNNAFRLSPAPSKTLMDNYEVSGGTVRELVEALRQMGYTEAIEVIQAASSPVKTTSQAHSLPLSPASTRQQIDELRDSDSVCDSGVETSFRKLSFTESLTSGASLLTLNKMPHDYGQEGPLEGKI
Chain of Nuclear factor erythroid 2-related factor 2 (Homo sapiens) (Q16236 whole entry, looked up): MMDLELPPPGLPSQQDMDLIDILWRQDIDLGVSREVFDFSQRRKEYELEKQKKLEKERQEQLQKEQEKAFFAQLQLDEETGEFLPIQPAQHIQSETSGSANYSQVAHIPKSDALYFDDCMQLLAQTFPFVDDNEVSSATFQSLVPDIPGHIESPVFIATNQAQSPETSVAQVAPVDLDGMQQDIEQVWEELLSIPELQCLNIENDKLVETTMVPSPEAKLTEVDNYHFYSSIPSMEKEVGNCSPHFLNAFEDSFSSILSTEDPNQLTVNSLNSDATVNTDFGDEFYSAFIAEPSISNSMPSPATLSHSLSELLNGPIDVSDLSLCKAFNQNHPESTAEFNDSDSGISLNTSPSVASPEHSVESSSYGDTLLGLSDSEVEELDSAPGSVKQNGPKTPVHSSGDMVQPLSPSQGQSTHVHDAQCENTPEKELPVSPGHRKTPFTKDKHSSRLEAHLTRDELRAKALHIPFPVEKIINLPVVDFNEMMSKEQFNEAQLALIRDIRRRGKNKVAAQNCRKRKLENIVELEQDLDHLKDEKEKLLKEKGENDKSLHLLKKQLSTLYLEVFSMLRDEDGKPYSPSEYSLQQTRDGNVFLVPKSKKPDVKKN
Chain of Signal transducer and activator of transcription 3 (Homo sapiens) (P40763 whole entry, looked up): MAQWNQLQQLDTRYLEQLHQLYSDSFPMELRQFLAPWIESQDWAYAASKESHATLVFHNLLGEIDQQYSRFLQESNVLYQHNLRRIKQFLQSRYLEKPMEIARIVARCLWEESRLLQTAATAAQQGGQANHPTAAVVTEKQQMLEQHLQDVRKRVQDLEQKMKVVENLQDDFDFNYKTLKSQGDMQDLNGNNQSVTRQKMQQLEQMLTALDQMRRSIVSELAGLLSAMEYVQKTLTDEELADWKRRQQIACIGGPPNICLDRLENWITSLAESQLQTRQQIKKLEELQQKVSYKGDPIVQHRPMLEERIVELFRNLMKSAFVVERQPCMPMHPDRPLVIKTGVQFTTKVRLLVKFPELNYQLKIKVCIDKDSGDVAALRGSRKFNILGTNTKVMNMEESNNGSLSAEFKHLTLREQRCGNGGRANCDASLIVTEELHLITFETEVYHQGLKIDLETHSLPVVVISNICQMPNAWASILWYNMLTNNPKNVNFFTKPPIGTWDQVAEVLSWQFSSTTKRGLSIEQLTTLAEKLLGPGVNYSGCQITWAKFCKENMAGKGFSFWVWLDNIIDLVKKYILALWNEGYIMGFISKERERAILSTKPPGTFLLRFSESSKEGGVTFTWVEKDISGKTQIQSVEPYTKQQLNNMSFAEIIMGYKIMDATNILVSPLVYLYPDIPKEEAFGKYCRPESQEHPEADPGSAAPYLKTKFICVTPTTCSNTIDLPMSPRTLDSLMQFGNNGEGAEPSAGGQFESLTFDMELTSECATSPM

O=c1ccc2ccccc2o1
not listed: [18] | [19]
inactive: all other assays above

Cc1ccc(C(C)C)cc1
not listed: [17] | [18] | [19]
inactive: all other assays above

O=CCCCC=O
not listed: [17] | [18] | [19]
inactive: all other assays above

Oc1ccc2ccccc2c1
not listed: [17] | [19]
inactive: all other assays above

OCCO
not listed: [18] | [19]
inactive: all other assays above

O=C(O)Cn1c(=O)n(Cc2ccc(Br)cc2F)c(=O)c2ccc(Cl)cc21
active: [2] 9.92 µM | [9] 38.8 µM
inactive: all other assays above

CC(C)(C)c1csc(-c2cc3cc(OCc4ccccc4CC(=O)O)ccc3o2)n1
active: [1] 25.1 µM | [2] 81.8 µM | [3] 90.7 µM | [4] 32.8 µM | MYC, MYC (gene 4609) 32 µM | [5] 85.6 µM | [6] 50 µM | [19] 85.2 µM | [7] 80.1 µM | [8] 25 µM | [9] 12 µM | [10] 93.4 µM | [12] 84.8 µM | [13] 91 µM | [14] 50 µM | [15] 34 µM | [16] 85.4 µM
inactive: [11]

CCO[Si](CCCNC(N)=O)(OCC)OCC
not listed: [18] | [19]
inactive: all other assays above

Cc1cc2c(cc1C(F)(F)F)N(C(=O)Nc1ccc(Oc3cccnc3C)nc1)CC2
active: [1] 46 µM | [2] 80.4 µM | [3] 46 µM | [4] 26.8 µM | [8] 30.1 µM
not listed: [17] | [18] | [19]
inactive: all other assays above

O=C=NCCCCCCN=C=O
not listed: [19]
inactive: all other assays above

COc1ccc2cc(S(=O)(=O)N[C@H](CC(=O)N[C@H](Cc3ccc(CN4[C@H](C)CCC[C@@H]4C)cc3)C(=O)N(C)C(C)C)c3ccc4c(c3)OCO4)ccc2c1
active: [2] 24.1 µM | [3] 11.4 µM | [4] 24.3 µM | MYC, MYC (gene 4609) 24.7 µM | [6] 11.5 µM | [7] 15 µM | [8] 26.4 µM | [9] 86.6 µM | [11] 21.8 µM | [12] 22 µM | [13] 12.4 µM | [14] 26.3 µM | [15] 75.2 µM | [16] 25.3 µM | [17] 12.8 µM
inactive: [1] | [5] | [10]

O=c1[nH]sc2ccccc12
not listed: [17] | [18]
inactive: all other assays above

O=C(OCCCCCCOC(=O)c1ccccc1)c1ccccc1
not listed: [18]
inactive: all other assays above
